# Results from PubChem BioAssay.
# Activity calls are given as the source filed them. Unless noted, no rule for the calls is given here.
# Columns and labels:
# [1] = system: Wnt5a (protein binding on small-molecule microarray); experiment: Wnt5a binders on small-molecule microarray, primary screen, biophysical, 635/667 nm fluorescence (AID 1142); conditions: 635 nm fluorescence, higher = more signal;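 also: fluorescence read at 667 nm with signal to noise per printed feature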
# [2] = cell viability in Huh7 cells, primary screen, cytotoxicity control for HCV replication inhibitor project, CellTiter-Glo luminescence, basal, 48 h (AID 1143); conditions: Huh7 HCV replicon, higher = more signal, called active from +8 up or from −8 down;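 also: Huh7 hepatoma cells carrying a hepatitis C replication reporter with no stimulus; test concentration not given here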
# [3] = P. aeruginosa biofilm formation inhibitors, primary screen, PAO1 strain, BacTiter-Glo luminescence, LB-PBS (AID 1144); conditions: 12 h, higher = more signal
# [4] = CREB reporter modulators without forskolin, primary screen, cell-based, PC12, CRE-LacZ reporter, unstimulated (AID 1145); conditions: no forskolin, luminescence, 4.5 h, higher = more signal, called active from +8 up or from −8 down
# [5] = CREB reporter modulators under forskolin, primary screen, cell-based, PC12, CRE-LacZ reporter, forskolin-stimulated (AID 1146); conditions: luminescence, 4.5 h, higher = more signal, called active from +8 up or from −8 down;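 also: PC12 cells with 6xCRE LacZ reporter stimulated by forskolin 10 µM; beta-galactosidase reporter signal reflecting CREB driven transcription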
# [6] = target: Streptavidin (Streptomyces avidinii) (UniProt P22629); experiment: streptavidin binders on small-molecule microarray, primary screen, artefact control for SMM compound annotation, biophysical, 635/667 nm fluorescence (AID 1147); conditions: streptavidin binding, higher = more signal;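 also: signal reflects streptavidin binding to arrayed compounds as a control protein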
# Streptavidin (Streptomyces avidinii), sequence (P22629 whole entry, looked up): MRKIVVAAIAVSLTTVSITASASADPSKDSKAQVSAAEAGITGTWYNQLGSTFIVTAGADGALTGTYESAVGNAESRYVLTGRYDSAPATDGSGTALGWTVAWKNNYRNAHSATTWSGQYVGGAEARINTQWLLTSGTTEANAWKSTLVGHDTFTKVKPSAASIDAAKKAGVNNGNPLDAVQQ
# [7] = small-molecule binders of probe aInhba, primary screen, biochemical, small-molecule microarray, 635/667 nm fluorescence (AID 1148); conditions: higher = more signal;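 also: score merges 667nm spot fluorescence with signal-to-noise for antibody binding to printed compounds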
# Torsin-1A (Homo sapiens) [8] = target: Torsin-1A (Homo sapiens) (UniProt O14656); experiment: torsin A binders from cell lysate, primary screen, small-molecule microarray, wild-type, 635/667 nm (AID 1149); conditions: COS7 hTOR1A-WT lysate, 635 nm fluorescence, higher = more signal
# Torsin-1A (Homo sapiens), sequence (O14656 whole entry, looked up): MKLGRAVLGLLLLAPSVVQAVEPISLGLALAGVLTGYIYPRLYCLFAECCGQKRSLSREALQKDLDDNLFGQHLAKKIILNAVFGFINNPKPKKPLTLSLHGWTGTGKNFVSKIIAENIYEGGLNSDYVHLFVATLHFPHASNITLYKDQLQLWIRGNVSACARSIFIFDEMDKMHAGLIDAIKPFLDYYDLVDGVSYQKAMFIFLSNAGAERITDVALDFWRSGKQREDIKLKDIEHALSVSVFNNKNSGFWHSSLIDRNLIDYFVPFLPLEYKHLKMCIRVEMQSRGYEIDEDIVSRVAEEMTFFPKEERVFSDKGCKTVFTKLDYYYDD
# Torsin-1A (Homo sapiens) [9] = target: Torsin-1A (Homo sapiens) (UniProt O14656); experiment: small-molecule binders of mutant TOR1A in lysate, primary screen, cell lysate, small-molecule microarray, COS7 lysate, 635/667 nm fluorescence (AID 1150); conditions: COS7 hTOR1A mutant lysate, 635 nm fluorescence, higher = more signal;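 also: score pools 667 nm emission and signal to noise measuring lysate protein binding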
# [10] = system: Sonic hedgehog protein (Shh); experiment: small-molecule binders of Shh protein, primary screen, biochemical, small-molecule microarray, 635/667 nm fluorescence (AID 1151); conditions: small-molecule microarray binding, 635 nm fluorescence; higher = more signal;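 also: Shh protein binding to compounds spotted on small-molecule microarray slides; score combines spot fluorescence intensity with signal-to-noise across triplicate slides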
# [11] = E. coli DRC41 culture turbidity changes, primary screen, E. coli filamentation inducer project, strain DRC41, OD650, 48 h (AID 1152);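 also: E. coli MC1000 strain DRC41 lacking acrAB efflux pump and sulA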; conditions: E. coli DRC41 (acrAB sulA), higher = more signal, called active from +8 up or from −8 down
# [12] = small-molecule binders of probe aLefty1, primary screen, biochemical, small-molecule microarray, 635/667 nm fluorescence (AID 1153); conditions: higher = more signal;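 also: score merges spot fluorescence with signal-to-noise ratio from the scanned slide images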
# [13] = PSAC antagonists in infected red cells, primary screen, cell-based, P. falciparum Indochina, OD700, 1 h (AID 1154); conditions: P. falciparum Indochina infected RBC osmotic lysis, higher = more signal, called active from +8 up or from −8 down
# [14] = PSAC antagonists in infected red cells, primary screen, cell-based, P. falciparum Indochina, OD700, 2 h (AID 1155);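 also: lysis reports solute entry through the parasite surface anion channel PSAC; channel blockers reduce lysis of infected cells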; conditions: P. falciparum Indochina infected erythrocytes, osmotic lysis OD700; higher = more signal, called active from +8 up or from −8 down
# [15] = osmotic lysis modulators in infected erythrocytes, primary screen, PSAC antagonist project, cell-based, P. falciparum Indochina, OD700, 3 h (AID 1156); conditions: higher = more signal, called active from +8 up or from −8 down
# [16] = PSAC antagonists in infected red cells, primary screen, cell-based, P. falciparum Indochina, OD700, 18 h (AID 1157); conditions: P. falciparum Indochina infected erythrocytes, osmotic lysis OD700, 18 h; higher = more signal, called active from +8 up or from −8 down
# [17] = modulators of S6 phosphorylation in cells, primary screen, cell-based, A549, cytoblot, luminescence, serum-stimulated (AID 1158); conditions: A549 phospho-S6 cytoblot, 5 h, higher = more signal;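 also: serum-stimulated A549 lung adenocarcinoma cells; signal is phosphorylated S6 detected by cytoblot immunostaining with HRP secondary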
# [18] = target: NADPH oxidase 2 (Homo sapiens) (UniProt P04839); experiment: NOX2-dependent H2O2 signal modulators, primary screen, NOX inhibitor project, cell-based, HEK293-NOX2, PMA-stimulated, Amplex Red fluorescence (AID 1159); conditions: 45 min, higher = more signal, called active from +8 up or from −8 down; also: test concentration not given here
# NADPH oxidase 2 (Homo sapiens), sequence (P04839 whole entry, looked up): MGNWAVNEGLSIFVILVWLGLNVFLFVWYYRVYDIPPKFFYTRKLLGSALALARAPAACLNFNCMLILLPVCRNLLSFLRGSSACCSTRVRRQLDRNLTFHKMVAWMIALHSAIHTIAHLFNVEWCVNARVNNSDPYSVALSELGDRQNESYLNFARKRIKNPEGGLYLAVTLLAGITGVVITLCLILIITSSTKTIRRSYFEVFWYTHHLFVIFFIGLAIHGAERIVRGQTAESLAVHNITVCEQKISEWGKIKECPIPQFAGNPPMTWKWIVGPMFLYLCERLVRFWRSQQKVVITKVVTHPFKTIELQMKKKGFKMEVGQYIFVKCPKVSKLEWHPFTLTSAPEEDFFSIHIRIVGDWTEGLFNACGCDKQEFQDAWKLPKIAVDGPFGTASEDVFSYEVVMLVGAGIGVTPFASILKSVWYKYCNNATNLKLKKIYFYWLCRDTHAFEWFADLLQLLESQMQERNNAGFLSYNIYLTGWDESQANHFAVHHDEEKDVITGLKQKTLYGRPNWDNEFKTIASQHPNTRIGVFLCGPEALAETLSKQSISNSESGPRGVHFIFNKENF
# [19] = target: NADPH oxidase 4 (Homo sapiens) (UniProt Q9NPH5); experiment: NOX4-dependent H2O2 signal modulators, primary screen, NOX inhibitor project, cell-based, HEK293-NOX4, tetracycline-induced, Amplex Red fluorescence (AID 1160); conditions: 45 min, higher = more signal, called active from +8 up or from −8 down
# NADPH oxidase 4 (Homo sapiens), sequence (Q9NPH5 whole entry, looked up): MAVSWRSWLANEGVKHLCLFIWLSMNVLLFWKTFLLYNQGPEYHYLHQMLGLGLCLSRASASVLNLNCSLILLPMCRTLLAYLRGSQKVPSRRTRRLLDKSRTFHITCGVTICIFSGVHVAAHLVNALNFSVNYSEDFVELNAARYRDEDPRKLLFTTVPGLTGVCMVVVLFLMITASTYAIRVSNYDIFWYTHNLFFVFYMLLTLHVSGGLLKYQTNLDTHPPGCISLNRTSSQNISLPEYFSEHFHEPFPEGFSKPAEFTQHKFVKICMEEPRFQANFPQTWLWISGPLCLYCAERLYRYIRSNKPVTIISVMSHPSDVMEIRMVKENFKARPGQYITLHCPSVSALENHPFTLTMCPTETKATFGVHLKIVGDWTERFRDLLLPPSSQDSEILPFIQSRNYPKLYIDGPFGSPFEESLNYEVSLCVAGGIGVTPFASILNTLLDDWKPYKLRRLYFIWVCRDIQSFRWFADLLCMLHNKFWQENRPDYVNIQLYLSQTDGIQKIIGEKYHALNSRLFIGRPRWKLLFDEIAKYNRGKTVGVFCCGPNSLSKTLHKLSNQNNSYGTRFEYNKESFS
# [20] = target: NADPH oxidase 5 (Homo sapiens) (UniProt Q96PH1); experiment: NOX5-dependent H2O2 signal modulators, primary screen, NOX inhibitor project, cell-based, HEK293-NOX5, Amplex Red fluorescence (AID 1161); conditions: HEK293-NOX5, ionomycin, 45 min, higher = more signal
# NADPH oxidase 5 (Homo sapiens), sequence (Q96PH1 whole entry, looked up): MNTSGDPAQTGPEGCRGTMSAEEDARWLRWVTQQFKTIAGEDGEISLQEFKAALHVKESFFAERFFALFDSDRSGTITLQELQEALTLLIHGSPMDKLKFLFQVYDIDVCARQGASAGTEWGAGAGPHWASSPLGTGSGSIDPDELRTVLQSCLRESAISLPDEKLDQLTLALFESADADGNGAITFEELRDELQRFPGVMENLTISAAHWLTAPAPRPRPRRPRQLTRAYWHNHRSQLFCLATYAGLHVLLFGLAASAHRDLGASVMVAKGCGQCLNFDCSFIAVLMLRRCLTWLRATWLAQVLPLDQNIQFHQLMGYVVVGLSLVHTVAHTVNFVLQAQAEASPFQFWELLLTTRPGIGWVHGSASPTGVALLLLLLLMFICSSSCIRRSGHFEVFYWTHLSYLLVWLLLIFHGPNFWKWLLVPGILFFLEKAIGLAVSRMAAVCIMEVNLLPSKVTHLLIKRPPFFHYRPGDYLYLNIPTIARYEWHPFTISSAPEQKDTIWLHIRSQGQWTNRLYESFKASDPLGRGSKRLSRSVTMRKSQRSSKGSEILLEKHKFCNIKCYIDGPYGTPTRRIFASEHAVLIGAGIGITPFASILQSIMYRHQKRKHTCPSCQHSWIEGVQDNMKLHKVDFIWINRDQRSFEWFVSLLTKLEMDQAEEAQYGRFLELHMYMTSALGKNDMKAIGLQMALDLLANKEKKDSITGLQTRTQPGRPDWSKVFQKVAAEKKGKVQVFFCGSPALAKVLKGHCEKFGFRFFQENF
Compound,composite z-score [1],z-score [2],z-score [3],z-score [4],z-score [5],composite z-score [6],composite z-score [7],composite z-score (Torsin-1A (Homo sapiens) [8]),composite z-score (Torsin-1A (Homo sapiens) [9]),composite z-score [10],z-score [11],composite z-score [12],z-score [13],z-score [14],z-score [15],z-score [16],z-score [17],z-score [18],z-score [19],z-score [20]
COc1cc2c(cc1OC)CN(C(=O)[C@H]1[C@@H]3C(=O)O[C@@H](c4ccccc4)[C@@H](c4ccccc4)N3[C@@H](c3ccccc3OCCO)[C@]13C(=O)Nc1ccc(C#CCCO)cc13)CC2,0.703,-0.964 (inactive),0.677 (inactive),0.712 (inactive),1.64 (inactive),0.225,-0.0567,-0.0954,0.142,1.75,-0.667 (inactive),0.112,3.11 (inactive),1.89 (inactive),1.89 (inactive),0.835 (inactive),-0.482,1.44 (inactive),1.26 (inactive),0.819
C=CCN1C(=O)[C@]2(Cc3ccccc3)N=C(c3ccc(OCCCO)cc3)O[C@@H]2c2ccccc21,0.611,-3.85 (inactive),0.000807 (inactive),2.97 (inactive),-1.79 (inactive),0.752,0.13,0.443,0.842,1.79,0.567 (inactive),0.43,33.1 (active),30.1 (active),2.14 (inactive),10.2 (active),-0.204,-1.78 (inactive),0.46 (inactive),1.07
O=c1cccc(-c2ccccc2Cl)o1,-0.196,-0.759 (inactive),0.387 (inactive),0.285 (inactive),0.556 (inactive),0.423,0.115,0.64,0.112,0.322,-0.685 (inactive),-0.456,0.298 (inactive),0.585 (inactive),-0.187 (inactive),0.414 (inactive),-0.767,0.182 (inactive),-0.914 (inactive),0.863
NC(=O)[C@@]1(Cc2ccccc2)N=C(c2ccc(OCCCO)cc2)O[C@H]1c1ccccc1,0.677,-1.51 (inactive),-0.657 (inactive),1.37 (inactive),-0.382 (inactive),0.924,0.196,1.07,0.601,-0.558,1.53 (inactive),0.232,16.3 (active),2.07 (inactive),0.59 (inactive),0.639 (inactive),0.151,-0.281 (inactive),0.211 (inactive),0.495
COc1ccc([C@H]2OC[C@@H]3CCC(=O)N32)cc1,0.279,0.638 (inactive),0.495 (inactive),1.2 (inactive),0.426 (inactive),0.711,0.114,1.08,0.214,0.79,0.0137 (inactive),0.0868,0.4 (inactive),0.698 (inactive),-0.297 (inactive),0.48 (inactive),0.0166,0.982 (inactive),0.342 (inactive),-0.0609
C=C(CCCC)/C(=C/C[C@@H](OC(C)=O)c1ccccc1OCCO)c1cc(C(=O)OC)ccc1OC,-0.115,-0.774 (inactive),-0.341 (inactive),16 (active),-1.14 (inactive),-0.478,-0.15,0.0851,0.0547,0.566,0.725 (inactive),-0.239,27.1 (active),11.2 (active),2.14 (inactive),1.71 (inactive),-0.733,1.27 (inactive),0.282 (inactive),-1.36
O=C1OCC=C[C@H]2OC34C=CCN(Cn5nnc6ccccc65)C(=O)[C@H]3N(CCCCCO)C(=O)[C@@H]4[C@@H]12 (stereo not given in full),0.238,-0.17 (inactive),-1.03 (inactive),-0.623 (inactive),-0.29 (inactive),-0.573,-0.348,-0.884,-1.08,-0.502,0.911 (inactive),-0.418,0.896 (inactive),0.212 (inactive),1.11 (inactive),0.383 (inactive),-0.433,1.95 (inactive),0.223 (inactive),1.32
C=C(C)[C@@H]1CC=C(C(O)C2C=CC3C(=O)NC(=O)C3N2Nc2ccc(Cl)cc2Cl)CC1 (stereo not given in full),0.287,-1.64 (inactive),-0.995 (inactive),0.815 (inactive),-0.113 (inactive),1.39,0.099,-0.0124,0.455,0.393,-2.9 (inactive),0.266,5.74 (inactive),1.4 (inactive),-0.372 (inactive),1.61 (inactive),-1.02,-2.38 (inactive),-6.41 (inactive),-3.51
COc1ccc([Si](C)(C)[C@@H]2[C@@H](CCO)O[C@]3(C(=O)N(Cc4cccc(N5CCOC5=O)c4)c4ccccc43)[C@H]2C)cc1,0.183,-5.47 (inactive),-0.631 (inactive),8.62 (active),-0.905 (inactive),0.424,0.0569,0.531,0.226,0.529,-0.196 (inactive),0.0357,31.3 (active),29.8 (active),-0.28 (inactive),3.29 (inactive),0.715,-0.327 (inactive),2.15 (inactive),1.98
